Data as given in PubChem BioAssay (NCI).
This is part of a sample that, as a whole, favours compounds with a hit. Of some 83,000 tested, about 20% had one in any assay.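 Method: cells in 96-well plates; compound added at one concentration; 48 h incubation; percent growth measured; values under 10 scored active.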 The source made the active and inactive calls.

Tests used:
Test in all cases: NCI-60 one-dose screen, 48 h (100 = growth as untreated, 0 = no growth, -100 = all killed)
Settings in all cases: 10 µM unless noted
SR leukemia = tested on: SR leukemia
RPMI-8226 leukemia = tested on: RPMI-8226 leukemia
OVCAR-8 ovarian = tested on: OVCAR-8 ovarian
OVCAR-5 ovarian = tested on: OVCAR-5 ovarian
OVCAR-4 ovarian = tested on: OVCAR-4 ovarian
SK-OV-3 ovarian = tested on: SK-OV-3 ovarian
OVCAR-3 ovarian = tested on: OVCAR-3 ovarian
HS 578T breast = tested on: HS 578T breast
NCI/ADR-RES ovarian = tested on: NCI/ADR-RES ovarian
IGROV1 ovarian = tested on: IGROV1 ovarian

Measured: growth

O=C(O)c1cccc2cccc(-c3c4ccc(=O)c(O)c-4oc4c(O)c(O)ccc34)c12
inactive: SR leukemia 83.6% | RPMI-8226 leukemia 123% | OVCAR-8 ovarian 100% | OVCAR-5 ovarian 97.5% | OVCAR-4 ovarian 97.4% | SK-OV-3 ovarian 90.1% | OVCAR-3 ovarian 93.5% | HS 578T breast 99.5% | NCI/ADR-RES ovarian 96.7%

Cc1ccc(Nc2ccc(O)c3c2C(=O)c2c(O)ccc(Nc4ccc(C)cc4)c2C3=O)cc1
inactive: SR leukemia 108% | RPMI-8226 leukemia 96.6% | OVCAR-8 ovarian 91.4% | OVCAR-5 ovarian 106% | OVCAR-4 ovarian 111% | SK-OV-3 ovarian 108% | OVCAR-3 ovarian 113% | HS 578T breast 103% | NCI/ADR-RES ovarian 107%

O=C1CSC(=S)N1Cc1cccnc1
active: SR leukemia -10.3% | RPMI-8226 leukemia 9.56%
inactive: OVCAR-8 ovarian 53.8% | OVCAR-5 ovarian 106% | OVCAR-4 ovarian 91.7% | SK-OV-3 ovarian 106% | OVCAR-3 ovarian 99.2% | HS 578T breast 114% | NCI/ADR-RES ovarian 106%

O=C(C[P+](c1ccccc1)(c1ccccc1)c1ccccc1)c1ccccc1
inactive: SR leukemia 90.4% | RPMI-8226 leukemia 92.6% | OVCAR-8 ovarian 95.9% | OVCAR-5 ovarian 89.6% | OVCAR-4 ovarian 83.9% | SK-OV-3 ovarian 104% | OVCAR-3 ovarian 93.8% | HS 578T breast 96.9% | NCI/ADR-RES ovarian 82.8%

CC(=O)c1ccc2c(c1)CCc1ccccc1-2
inactive: SR leukemia 103% | RPMI-8226 leukemia 108% | OVCAR-8 ovarian 109% | OVCAR-5 ovarian 88.9% | OVCAR-4 ovarian 98.8% | SK-OV-3 ovarian 101% | OVCAR-3 ovarian 125% | HS 578T breast 103% | NCI/ADR-RES ovarian 119%

CCN1CCCC(Nc2cc(C)nc(/N=C(/N)Nc3ccc(Cl)c(Cl)c3)n2)C1 (stereo unspecified)
inactive: OVCAR-5 ovarian 13% | NCI/ADR-RES ovarian 17.2%
active: SR leukemia -60.3% | RPMI-8226 leukemia -31.6% | OVCAR-8 ovarian -21.5% | OVCAR-4 ovarian -17.3% | SK-OV-3 ovarian 6.57% | OVCAR-3 ovarian -49% | HS 578T breast -37.8%

N=C(N)Sc1cccc[n+]1[O-]
active: SR leukemia 4.61% | RPMI-8226 leukemia 7.12%
inactive: OVCAR-8 ovarian 45.6% | OVCAR-5 ovarian 98.2% | OVCAR-4 ovarian 15.7% | SK-OV-3 ovarian 85.3% | OVCAR-3 ovarian 21.7% | HS 578T breast 82.9% | NCI/ADR-RES ovarian 53.5%

CC12CCC(O)CC1=CCC1C2CCC2(C)C3=NN=CC3CC12 (stereo unspecified)
inactive: SR leukemia 60.1% | RPMI-8226 leukemia 96.5% | OVCAR-8 ovarian 107% | OVCAR-5 ovarian 106% | OVCAR-4 ovarian 107% | SK-OV-3 ovarian 115% | OVCAR-3 ovarian 116% | HS 578T breast 95.6% | NCI/ADR-RES ovarian 98.6%

Fc1ccc(NCCS)cc1
inactive: SR leukemia 88.9% | RPMI-8226 leukemia 91% | OVCAR-8 ovarian 103% | OVCAR-5 ovarian 104% | OVCAR-4 ovarian 102% | IGROV1 ovarian 104% | OVCAR-3 ovarian 107% | HS 578T breast 115% | NCI/ADR-RES ovarian 109%

O=C(c1ccccc1)C(Br)[N+](=O)[O-] (stereo unspecified)
active: SR leukemia 5.17%
inactive: RPMI-8226 leukemia 75.9% | OVCAR-8 ovarian 83.9% | OVCAR-5 ovarian 96.4% | OVCAR-4 ovarian 104% | SK-OV-3 ovarian 79.9% | OVCAR-3 ovarian 101% | HS 578T breast 91.3% | NCI/ADR-RES ovarian 101%

O=C(O)c1ccc2c(c1)C(=O)c1ccccc1C2=O
inactive: SR leukemia 86.4% | RPMI-8226 leukemia 102% | OVCAR-8 ovarian 98.9% | OVCAR-5 ovarian 101% | OVCAR-4 ovarian 96.7% | SK-OV-3 ovarian 98.8% | OVCAR-3 ovarian 99.3% | HS 578T breast 95.6% | NCI/ADR-RES ovarian 105%

CC(=O)Nc1ccc(C(=O)CCl)cc1
active: SR leukemia -17.9% | OVCAR-3 ovarian -21.6%
inactive: RPMI-8226 leukemia 25.2% | OVCAR-8 ovarian 92.1% | OVCAR-5 ovarian 94.5% | OVCAR-4 ovarian 60.6% | IGROV1 ovarian 93.2% | HS 578T breast 19% | NCI/ADR-RES ovarian 84.5%

c1ccc(-c2cccc(-c3ccccn3)n2)nc1
active: SR leukemia 7.98% | SK-OV-3 ovarian 7.86% | NCI/ADR-RES ovarian 1.8%
inactive: RPMI-8226 leukemia 20.8% | OVCAR-8 ovarian 12% | OVCAR-5 ovarian 59% | OVCAR-4 ovarian 33.3% | OVCAR-3 ovarian 28.2% | HS 578T breast 67%

CCCCCCCCCCCCCCCCCC[S+](C)CC (stereo unspecified)
active: OVCAR-5 ovarian 9.31% | OVCAR-4 ovarian 7.76%
inactive: SR leukemia 32.7% | RPMI-8226 leukemia 30.4% | OVCAR-8 ovarian 13.9% | SK-OV-3 ovarian 49.5% | OVCAR-3 ovarian 45.1% | HS 578T breast 35.9% | NCI/ADR-RES ovarian 84.7%

CC1CC(C)(C)OB(OC(C)CC(C)(C)OB2OC(C)CC(C)(C)O2)O1 (stereo unspecified)
inactive: SR leukemia 96.9% | RPMI-8226 leukemia 100% | OVCAR-8 ovarian 102% | OVCAR-5 ovarian 103% | OVCAR-4 ovarian 111% | IGROV1 ovarian 107% | OVCAR-3 ovarian 76.6% | HS 578T breast 121% | NCI/ADR-RES ovarian 101%

CCC(C)(O)Cc1ccc(Cl)cc1 (stereo unspecified)
inactive: SR leukemia 101% | RPMI-8226 leukemia 105% | OVCAR-8 ovarian 108% | OVCAR-5 ovarian 111% | OVCAR-4 ovarian 103% | SK-OV-3 ovarian 103% | OVCAR-3 ovarian 114% | HS 578T breast 108% | NCI/ADR-RES ovarian 111%

Clc1ccc(-n2ncc3c(NCCCN4CCOCC4)ncnc32)cc1
inactive: SR leukemia 88.9% | RPMI-8226 leukemia 93.7% | OVCAR-8 ovarian 100% | OVCAR-5 ovarian 92.2% | OVCAR-4 ovarian 102% | SK-OV-3 ovarian 93.1% | OVCAR-3 ovarian 105% | HS 578T breast 91.5% | NCI/ADR-RES ovarian 86.8%

O=C1C=CC(=O)N1C1CCCCCCCCCCC1
inactive: RPMI-8226 leukemia 31.1% | OVCAR-8 ovarian 86% | OVCAR-5 ovarian 99.8% | OVCAR-4 ovarian 89.5% | SK-OV-3 ovarian 90.6% | OVCAR-3 ovarian 53% | HS 578T breast 108% | NCI/ADR-RES ovarian 102%
active: SR leukemia 5.7%

Cc1ccc(N2C(=O)C=CC2=O)cc1
inactive: SR leukemia 66% | RPMI-8226 leukemia 98.8% | OVCAR-8 ovarian 110% | OVCAR-5 ovarian 110% | OVCAR-4 ovarian 107% | SK-OV-3 ovarian 121% | OVCAR-3 ovarian 118% | NCI/ADR-RES ovarian 104%

COc1cc(/C=C/c2ccnc3ccccc23)cc(OC)c1OC
inactive: RPMI-8226 leukemia 60.6% | OVCAR-8 ovarian 42.5% | OVCAR-5 ovarian 50.5% | OVCAR-4 ovarian 54.6% | SK-OV-3 ovarian 30.1% | OVCAR-3 ovarian 16.4% | HS 578T breast 24.4%
active: SR leukemia 7.06% | NCI/ADR-RES ovarian -25.5%

Nc1nc(N)c2cc(Sc3cccc(C(F)(F)F)c3)ccc2n1
inactive: OVCAR-8 ovarian 31% | OVCAR-5 ovarian 45.1% | SK-OV-3 ovarian 63.9% | IGROV1 ovarian 21.9% | OVCAR-3 ovarian 25.4% | HS 578T breast 40.4% | NCI/ADR-RES ovarian 17.7%
active: SR leukemia -27.1% | RPMI-8226 leukemia 5.83%

Cn1c(-c2ccccc2)c(/C=C/C2=[N+](C)c3ccccc3C2(C)C)c2ccccc21
inactive: OVCAR-5 ovarian 33.9% | OVCAR-4 ovarian 12.2% | HS 578T breast 11% | NCI/ADR-RES ovarian 86.8%
active: SR leukemia 9.26% | RPMI-8226 leukemia -1.71% | OVCAR-8 ovarian 2.16% | SK-OV-3 ovarian -9.3% | OVCAR-3 ovarian 6.26%

CSc1nc(C)c(C(=O)CCN2CCN(c3ccccn3)CC2)s1
inactive: SR leukemia 94.3% | RPMI-8226 leukemia 80.1% | OVCAR-8 ovarian 98.4% | OVCAR-5 ovarian 104% | OVCAR-4 ovarian 97.5% | SK-OV-3 ovarian 102% | OVCAR-3 ovarian 104% | HS 578T breast 102% | NCI/ADR-RES ovarian 110%

O=[N+]([O-])C=C(c1ccccc1)c1ccccc1
inactive: SR leukemia 22.8% | RPMI-8226 leukemia 64.5% | OVCAR-8 ovarian 92.5% | OVCAR-5 ovarian 83.2% | OVCAR-4 ovarian 79.5% | SK-OV-3 ovarian 78% | IGROV1 ovarian 86.5% | OVCAR-3 ovarian 90.1% | NCI/ADR-RES ovarian 75.5%

COC(=O)c1cc([N+](=O)[O-])cc([N+](=O)[O-])c1Cl
inactive: SR leukemia 30.9% | RPMI-8226 leukemia 87.1% | OVCAR-8 ovarian 76.1% | OVCAR-5 ovarian 97.9% | OVCAR-4 ovarian 61% | SK-OV-3 ovarian 102% | NCI/ADR-RES ovarian 99.1%
active: OVCAR-3 ovarian -44.7%

N#CCc1cccc2ccccc12
inactive: SR leukemia 100% | RPMI-8226 leukemia 103% | OVCAR-8 ovarian 105% | OVCAR-5 ovarian 110% | SK-OV-3 ovarian 113% | IGROV1 ovarian 106% | OVCAR-3 ovarian 120% | HS 578T breast 122% | NCI/ADR-RES ovarian 115%

N#CC(=C1SCS1)[N+](=O)[O-]
inactive: RPMI-8226 leukemia 32% | OVCAR-8 ovarian 18.9% | OVCAR-5 ovarian 47% | OVCAR-4 ovarian 42.6% | SK-OV-3 ovarian 55% | IGROV1 ovarian 24.5% | NCI/ADR-RES ovarian 20.2%
active: SR leukemia 7.48% | OVCAR-3 ovarian 8.46%

CC(/C=N/NC(N)=S)Cc1ccc(C(C)C)cc1 (stereo unspecified)
inactive: SR leukemia 135% | RPMI-8226 leukemia 104% | OVCAR-8 ovarian 79.3% | OVCAR-5 ovarian 86.6% | OVCAR-4 ovarian 29.8% | SK-OV-3 ovarian 85.8% | OVCAR-3 ovarian 77.7% | HS 578T breast 71.7% | NCI/ADR-RES ovarian 64.4%

NCCCN(CCCN)CCCNCc1c2ccccc2c(CNCCCN(CCCN)CCCN)c2ccccc12
inactive: SR leukemia 96.6% | RPMI-8226 leukemia 91.7% | OVCAR-5 ovarian 108% | OVCAR-4 ovarian 99.8% | SK-OV-3 ovarian 100% | IGROV1 ovarian 114% | OVCAR-3 ovarian 107% | HS 578T breast 92.6% | NCI/ADR-RES ovarian 93.9%

O=C1/C(=C/c2ccccc2)CCC/C1=C\c1ccccc1
active: RPMI-8226 leukemia -3.31%
inactive: SR leukemia 67.4% | OVCAR-5 ovarian 120% | OVCAR-4 ovarian 94.1% | SK-OV-3 ovarian 99.6% | IGROV1 ovarian 80% | OVCAR-3 ovarian 65.1% | HS 578T breast 101% | NCI/ADR-RES ovarian 95.2%

COC(=O)c1ccc(=O)c2nc3/c(=C/O)c(O)cc(=O)c3[nH]c12
active: SR leukemia -11.4% | IGROV1 ovarian -61.2% | OVCAR-3 ovarian -4.24% | HS 578T breast -10.3%
inactive: RPMI-8226 leukemia 51.1% | OVCAR-5 ovarian 54.7% | OVCAR-4 ovarian 47.4% | SK-OV-3 ovarian 52% | NCI/ADR-RES ovarian 11%

COC(=O)c1nc(=S)[nH]c(C(=O)OC)c1C(=O)c1ccc(Cl)c(Cl)c1
inactive: SR leukemia 115% | RPMI-8226 leukemia 105% | OVCAR-5 ovarian 118% | OVCAR-4 ovarian 104% | SK-OV-3 ovarian 107% | IGROV1 ovarian 112% | OVCAR-3 ovarian 122% | HS 578T breast 102% | NCI/ADR-RES ovarian 110%
